Results reported in PubChem BioAssay AID493231 (Broad Institute, 2011).
Results with a measured potency or affinity are listed apart. The source made the active and inactive calls. The rule behind the calls is not given here.

target: Acyl-homoserine lactone acylase PvdQ (Pseudomonas aeruginosa (strain ATCC 15692 / DSM 22644 / CIP 104116 / JCM 14847 / LMG 12228 / 1C / PRS 101 / PAO1)) (UniProt Q9I194); assay: P. aeruginosa PvdQ acylase inhibitors, dose response, biochemical, fluorescence, plate reader and imaging, cherry-picks (AID 493231); conditions: purified PvdQ acylase, fluorogenic substrate; series mostly up to 10 µM; activity change, negative = inhibition: at the top concentration;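 note: 0% = neutral control wells and -100% = reference inhibitor wells; more negative values mean stronger inhibition of the acylase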
Sequence (Q9I194 whole entry, looked up): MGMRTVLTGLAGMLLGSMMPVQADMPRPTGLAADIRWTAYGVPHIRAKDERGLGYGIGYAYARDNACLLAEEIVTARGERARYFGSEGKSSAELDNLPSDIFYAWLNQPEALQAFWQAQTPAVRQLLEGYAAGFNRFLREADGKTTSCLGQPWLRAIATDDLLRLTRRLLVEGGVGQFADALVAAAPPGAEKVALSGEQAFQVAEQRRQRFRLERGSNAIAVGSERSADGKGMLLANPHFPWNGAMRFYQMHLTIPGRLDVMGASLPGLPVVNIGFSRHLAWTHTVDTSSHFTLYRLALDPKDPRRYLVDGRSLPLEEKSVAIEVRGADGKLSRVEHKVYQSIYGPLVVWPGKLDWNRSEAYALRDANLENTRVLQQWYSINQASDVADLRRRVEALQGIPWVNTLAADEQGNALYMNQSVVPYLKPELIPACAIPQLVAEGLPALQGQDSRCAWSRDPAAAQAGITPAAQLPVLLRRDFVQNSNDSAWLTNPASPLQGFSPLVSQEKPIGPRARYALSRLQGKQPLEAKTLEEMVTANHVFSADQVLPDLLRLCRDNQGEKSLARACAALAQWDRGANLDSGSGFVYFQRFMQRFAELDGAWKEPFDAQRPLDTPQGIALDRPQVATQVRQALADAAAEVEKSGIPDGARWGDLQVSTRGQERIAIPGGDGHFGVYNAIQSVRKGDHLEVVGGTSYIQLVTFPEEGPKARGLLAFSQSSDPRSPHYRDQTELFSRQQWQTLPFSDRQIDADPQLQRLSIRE

Activity change, negative = inhibition, inactive:
COc1ccc(C2NCCc3c2[nH]c2ccccc32)cc1COc1ccc(F)cc1 (stereo unspecified) -8.73 unspecified
CC1CCCCC1NS(=O)(=O)c1ccc(S(=O)(=O)N2CCCC2)cc1 (stereo unspecified) 13.8 unspecified
O=C(O)c1cc2nccc(-c3ccco3)n2n1 -104 unspecified
Clc1ccc2nc(-c3ccc4c(c3)OCO4)cn2c1 -8.24 unspecified
Cc1ccc(S(=O)(=O)N(CC(=O)N2CCC(C)CC2)c2ccccc2)cc1 2.52 unspecified
Cc1ccc(-c2nc3ccsc3c(=O)o2)cc1 -7.99 unspecified
O=C(CCc1c[nH]c2ccccc12)N/N=C/c1ccc2c(c1)OCO2 13.2 unspecified
CCOc1ccccc1-c1cc(-c2n[nH]c(=S)n2CC)c2ccccc2n1 3.92 unspecified
CC(C)Cn1nc(C(=O)Nc2nnc(C3CC3)s2)c2ccccc2c1=O 0.75 unspecified
Clc1ccc2nc3c4ccccc4cnn3c2c1 -7.83 unspecified
COCCCNC(=O)CC1C[C@H](C(=O)N2CCCCC2)[C@@]2(CCc3ccccc3)c3[nH]c4ccc(OC)cc4c3CCN2C1=O (stereo partly specified) -1.87 unspecified
Cn1nnnc1SCC(=O)NCCCc1ccccc1 13.1 unspecified
C(=C\c1nnc(-c2cccs2)o1)/c1ccccc1 -18.1 unspecified
CCOC(=O)c1[nH]c2c(c1C)C(=O)CC(c1ccco1)C2 (stereo unspecified) -96.1 unspecified
COc1ccc(CCNC(=O)/C(C#N)=C/c2ccc(OCC(=O)NCC3CCCO3)cc2)cc1OC (stereo unspecified) 10.4 unspecified
COc1ccccc1C1CCN(C(=O)C2CCCCC2)CC1 -96.5 unspecified
